Experimental findings from PubChem BioAssay (EPA / NIEHS) are described below.

What all share (settings): mRNA level, 48 h; actives raise or lower the signal
Read-out in test [1]: Bcl-2 (BID) gene, BID (gene 637)
The test is described as follows: LTEA_HepaRG_BID: Life Technologies and Expression Analysis (LTEA) Assay for Bcl-2 (BID) gene using HepaRG (AID 2283476). The essentials:
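Gene expression by qRT-PCR in HepaRG cells after 48 h exposure, duplicate wells, eight half-log concentrations topping at 100 uM in 0.5% DMSO. Normalized to ACTB, GAPDH, POLR2A; bidirectional fitting relative to DMSO.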

Read-out in test [2]: Caspase-3 (Homo sapiens) (UniProt P42574)
In words: LTEA_HepaRG_CASP3: Life Technologies and Expression Analysis (LTEA) Assay for cysteine-aspartic acid protease (CASP3) using HepaRG (AID 2283477). In outline: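 In HepaRG liver cells dosed for 48 h at up to 100 uM (eight-point, duplicate), CASP3 expression changes are scored by qRT-PCR. Activity is fitted in both directions with 0.5% DMSO as baseline.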

Read-out in test [3]: Cytochrome P450 (CYP24A1), CYP24A1 (gene 1591)
The test is described as follows: LTEA_HepaRG_CYP24A1: Life Technologies and Expression Analysis (LTEA) Assay for Cytochrome P450 (CYP24A1) using HepaRG (AID 2283478). The essentials: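 Human liver HepaRG cultures receive each chemical for 48 h across an eight-point half-log series topping at 100 uM in 0.5% DMSO. Induction or suppression of CYP24A1 mRNA is scored relative to vehicle after housekeeping-gene normalization.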

Read-out in test [4]: Cytochrome P450 (CYP1A2), CYP1A2 (gene 1544)
In words: LTEA_HepaRG_CYP1A2: Life Technologies and Expression Analysis (LTEA) Assay for Cytochrome P450 (CYP1A2) using HepaRG (AID 2283479). The essentials:
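Assesses CYP1A2 mRNA in human HepaRG liver cells after 48 h chemical exposure at up to 100 uM. Values come from qRT-PCR with bidirectional curve fitting relative to DMSO.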

Read-out in test [5]: cysteine-aspartic acid protease (CASP8), CASP8 (gene 841)
The test is described as follows: LTEA_HepaRG_CASP8: Life Technologies and Expression Analysis (LTEA) Assay for cysteine-aspartic acid protease (CASP8) using HepaRG (AID 2283480). In outline:
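Differentiated HepaRG cells in serum-free induction medium, 48 h exposure, eight-point half-log series from 100 uM in 0.5% DMSO, duplicates. CASP8 mRNA by qRT-PCR, normalized to ACTB, GAPDH, POLR2A; bidirectional fit versus DMSO.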

Read-out in test [6]: Cytochrome P450 (CYP2B6), CYP2B6 (gene 1555)
The test is described as follows: LTEA_HepaRG_CYP2B6: Life Technologies and Expression Analysis (LTEA) Assay for Cytochrome P450 (CYP2B6) using HepaRG (AID 2283481). In outline:
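Using 48 h treatment of HepaRG cells in serum-free induction medium, concentrations spanned half-log steps from 100 uM in 0.5% DMSO vehicle. CYP2B6 mRNA induction or loss is scored by qRT-PCR against DMSO.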

Read-out in test [7]: Cytochrome P450 2C19 (Homo sapiens) (UniProt P33261)
In words: LTEA_HepaRG_CYP2C19: Life Technologies and Expression Analysis (LTEA) Assay for CYP2C19 using HepaRG (AID 2283482). In outline:
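Human HepaRG liver cells received test chemicals for 48 h (highest 100 uM, half-log dilutions in 0.5% DMSO). CYP2C19 mRNA induction or loss is read by multiplexed qRT-PCR and fitted in both directions versus vehicle.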

Read-out in test [8]: CYP2C8 (gene 1558)
The test is described as follows: LTEA_HepaRG_CYP2C8: Life Technologies and Expression Analysis (LTEA) Assay for CYP2C8 using HepaRG (AID 2283483). In outline:
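Differentiated HepaRG cells in serum-free induction medium exposed 48 h in duplicate to 8 half-log concentrations from 100 uM in 0.5% DMSO. CYP2C8 mRNA by qRT-PCR normalized to ACTB, GAPDH, POLR2A; bidirectional fit versus DMSO.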

Read-out in test [9]: CYP2C9 (gene 1559)
In words: LTEA_HepaRG_CYP2C9: Life Technologies and Expression Analysis (LTEA) Assay for CYP2C9 using HepaRG (AID 2283484). In outline: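 Differentiated human HepaRG cells in serum-free induction medium were exposed 48 h to chemicals in 8-point half-log series from 100 uM (0.5% DMSO), in duplicate. CYP2C9 mRNA was measured by qRT-PCR, normalized to ACTB/GAPDH/POLR2A, with bidirectional fitting versus DMSO.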

Read-out in test [10]: CYP2E1 (gene 1571)
In words: LTEA_HepaRG_CYP2E1: Life Technologies and Expression Analysis (LTEA) Assay for CYP2E1 using HepaRG (AID 2283485). The essentials: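 HepaRG cells, plated 48 h, then exposed 48 h in serum-free induction medium to eight half-log concentrations from 100 uM in 0.5% DMSO, duplicate. CYP2E1 mRNA by qRT-PCR, normalized to ACTB/GAPDH/POLR2A; bidirectional fit versus DMSO.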

Read-out in test [11]: CYP4A11 (gene 1579)
In words: LTEA_HepaRG_CYP4A11: Life Technologies and Expression Analysis (LTEA) Assay for CYP4A11 using HepaRG (AID 2283486). The essentials: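 Readout is CYP4A11 mRNA induction or suppression (qRT-PCR, ACTB/GAPDH/POLR2A normalization) in human HepaRG cells after 48 h chemical treatment, concentrations to 100 uM in 0.5% DMSO, fitted bidirectionally against vehicle.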

Read-out in test [12]: Cytochrome P450 3A4 (Homo sapiens) (UniProt P08684)
In words: LTEA_HepaRG_CYP3A4: Life Technologies and Expression Analysis (LTEA) Assay for CYP3A4 using HepaRG (AID 2283487). In outline: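 In a human hepatic line (HepaRG), duplicate wells were treated 48 h with up to 100 uM chemical in half-log dilutions. Endpoint: CYP3A4 mRNA induction or loss relative to 0.5% DMSO vehicle, by qRT-PCR.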

Read-out in test [13]: DNA damage-inducible transcript 3 (DDIT3), DDIT3 (gene 1649)
In words: LTEA_HepaRG_DDIT3: Life Technologies and Expression Analysis (LTEA) Assay for DNA damage-inducible transcript 3 (DDIT3) using HepaRG (AID 2283488). The essentials:
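HepaRG cells, 48 h after plating, exposed 48 h in serum-free induction medium to 8 half-log concentrations up to 100 uM in 0.5% DMSO, in duplicate. DDIT3 mRNA measured by TaqMan qRT-PCR, normalized to ACTB, GAPDH and POLR2A. Fitted bidirectionally against DMSO.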

Read-out in test [14]: Pro-epidermal growth factor (Homo sapiens) (UniProt P01133)
In words: LTEA_HepaRG_EGF: Life Technologies and Expression Analysis (LTEA) Assay for Epidermal growth factor (EGF) using HepaRG (AID 2283489). The essentials:
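EGF expression changes in human HepaRG cells are scored by bidirectional fitting relative to 0.5% DMSO controls. Chemicals are tested at eight half-log concentrations up to 100 uM for 48 h in serum-free induction medium.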

Read-out in test [15]: Ezrin (EZR), EZR (gene 7430)
The test is described as follows: LTEA_HepaRG_EZR: Life Technologies and Expression Analysis (LTEA) Assay for Ezrin (EZR) using HepaRG (AID 2283491). The essentials:
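Gain or loss of EZR mRNA is scored relative to 0.5% DMSO in human HepaRG cultures treated 48 h with test chemicals in duplicate, eight half-log concentrations from 100 uM.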

Read-out in test [16]: Cytochrome P450 3A7 (Homo sapiens) (UniProt P24462)
In words: LTEA_HepaRG_CYP3A7: Life Technologies and Expression Analysis (LTEA) Assay for CYP3A7 using HepaRG (AID 2283492). The essentials:
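Cells were thawed, plated, cultured 48 h, then treated for a further 48 h with chemicals (eight-point half-log series from 100 uM, 0.5% DMSO). RNA was isolated and CYP3A7 expression quantified by qRT-PCR normalised to ACTB, GAPDH and POLR2A.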

Read-out in test [17]: CYP3A5 (gene 1577)
The test is described as follows: LTEA_HepaRG_CYP3A5: Life Technologies and Expression Analysis (LTEA) Assay for CYP3A5 using HepaRG (AID 2283493). In outline:
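HepaRG cells, plated 48 h then in serum-free induction medium, dosed in duplicate for 48 h with eight half-log concentrations up to 100 uM in 0.5% DMSO. Gene mRNA by Fluidigm TaqMan qRT-PCR, normalized to ACTB, GAPDH, POLR2A.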

Read-out in test [18]: Fatty Acid-Binding Protein 1 (FABP1), FABP1 (gene 2168)
In words: LTEA_HepaRG_FABP1: Life Technologies and Expression Analysis (LTEA) Assay for Fatty Acid-Binding Protein 1 (FABP1) using HepaRG (AID 2283494). The essentials:
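Differentiated human HepaRG cells exposed 48 h in serum-free induction medium to eight half-log concentrations up to 100 uM (0.5% DMSO), duplicate. FABP1 mRNA by qRT-PCR, normalised to ACTB, GAPDH, POLR2A; bidirectional fitting against DMSO.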

Read-out in test [19]: Cytochrome P450 4A22 (Homo sapiens) (UniProt Q5TCH4)
In words: LTEA_HepaRG_CYP4A22: Life Technologies and Expression Analysis (LTEA) Assay for Cytochrome P450 4A22 (CYP4A22) using HepaRG (AID 2283495). The essentials:
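Cryopreserved HepaRG cells, plated and cultured 48 h, then switched to serum-free induction medium and treated 48 h (duplicates, up to 100 uM, half-log steps, 0.5% DMSO). Expression change of CYP4A22 was fitted bidirectionally against vehicle.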

Read-out in test [20]: Early growth response protein 1 (EGR1) transcription factor, EGR1 (gene 1958)
The test is described as follows: LTEA_HepaRG_EGR1: Life Technologies and Expression Analysis (LTEA) Assay for Early growth response protein 1 (EGR1) transcription factor using HepaRG (AID 2283490). The essentials:
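Differentiated HepaRG cells in serum-free induction medium exposed 48 hours, duplicate, to 8 half-log concentrations up to 100 uM in 0.5% DMSO. EGR1 mRNA measured by TaqMan qRT-PCR, normalized to ACTB, GAPDH, POLR2A; bidirectional fit versus DMSO.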

Activity calls are given as the source filed them. Rule for the calls: active = hit-call score of the fitted dose curve at least 0.9, where 1 is the maximum; inactive = score below 0.9.

Sequence of Caspase-3 (Homo sapiens) (P42574 whole entry, looked up): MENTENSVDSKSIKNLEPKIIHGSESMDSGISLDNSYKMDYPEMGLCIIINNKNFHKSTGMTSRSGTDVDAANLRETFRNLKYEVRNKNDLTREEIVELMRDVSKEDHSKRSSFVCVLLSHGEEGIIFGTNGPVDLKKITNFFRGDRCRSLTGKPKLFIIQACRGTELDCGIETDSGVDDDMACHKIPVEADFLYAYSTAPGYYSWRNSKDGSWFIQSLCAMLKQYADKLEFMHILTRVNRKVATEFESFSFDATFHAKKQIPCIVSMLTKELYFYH
Sequence of Cytochrome P450 3A7 (Homo sapiens) (P24462 whole entry, looked up): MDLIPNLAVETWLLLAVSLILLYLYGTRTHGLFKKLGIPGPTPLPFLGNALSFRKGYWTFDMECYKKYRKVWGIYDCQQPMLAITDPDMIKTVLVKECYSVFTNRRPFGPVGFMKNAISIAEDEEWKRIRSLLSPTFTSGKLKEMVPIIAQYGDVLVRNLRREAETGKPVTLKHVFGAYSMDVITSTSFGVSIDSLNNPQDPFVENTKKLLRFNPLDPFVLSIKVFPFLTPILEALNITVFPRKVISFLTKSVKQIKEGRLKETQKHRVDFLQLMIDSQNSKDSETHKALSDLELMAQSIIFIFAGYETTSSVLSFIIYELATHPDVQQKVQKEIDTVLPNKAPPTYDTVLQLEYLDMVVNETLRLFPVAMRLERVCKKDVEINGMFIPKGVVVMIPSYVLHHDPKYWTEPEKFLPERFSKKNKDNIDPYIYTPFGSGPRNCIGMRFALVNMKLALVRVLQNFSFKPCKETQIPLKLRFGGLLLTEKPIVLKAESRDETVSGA
Sequence of Cytochrome P450 3A4 (Homo sapiens) (P08684 whole entry, looked up): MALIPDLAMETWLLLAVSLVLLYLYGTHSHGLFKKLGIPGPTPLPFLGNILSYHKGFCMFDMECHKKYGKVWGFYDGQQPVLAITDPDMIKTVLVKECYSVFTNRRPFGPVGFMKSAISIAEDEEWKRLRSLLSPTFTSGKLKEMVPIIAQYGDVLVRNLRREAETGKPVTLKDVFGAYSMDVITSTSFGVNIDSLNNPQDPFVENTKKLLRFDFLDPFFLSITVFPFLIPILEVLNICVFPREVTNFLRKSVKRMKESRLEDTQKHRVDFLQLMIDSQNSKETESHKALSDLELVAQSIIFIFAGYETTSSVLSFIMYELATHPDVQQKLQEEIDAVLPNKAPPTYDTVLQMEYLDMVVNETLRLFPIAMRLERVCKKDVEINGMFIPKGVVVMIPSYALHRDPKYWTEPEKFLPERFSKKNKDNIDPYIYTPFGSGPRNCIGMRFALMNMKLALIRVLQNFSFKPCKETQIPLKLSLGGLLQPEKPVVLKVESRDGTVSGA
Sequence of Cytochrome P450 2C19 (Homo sapiens) (P33261 whole entry, looked up): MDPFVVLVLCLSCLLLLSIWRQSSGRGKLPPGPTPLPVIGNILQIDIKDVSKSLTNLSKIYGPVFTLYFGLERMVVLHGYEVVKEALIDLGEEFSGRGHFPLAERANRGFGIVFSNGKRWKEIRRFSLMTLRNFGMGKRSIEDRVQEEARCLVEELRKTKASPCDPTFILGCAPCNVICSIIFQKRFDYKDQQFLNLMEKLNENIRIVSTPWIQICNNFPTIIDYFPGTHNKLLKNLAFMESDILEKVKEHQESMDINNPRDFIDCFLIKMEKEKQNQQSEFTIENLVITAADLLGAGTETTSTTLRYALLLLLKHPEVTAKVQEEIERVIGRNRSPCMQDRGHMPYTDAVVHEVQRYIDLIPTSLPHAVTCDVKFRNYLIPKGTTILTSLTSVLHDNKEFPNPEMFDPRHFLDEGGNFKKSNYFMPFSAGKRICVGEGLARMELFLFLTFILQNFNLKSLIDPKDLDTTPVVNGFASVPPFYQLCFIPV

On to `O=P(O)(O)CCCl`, for which the molecule was classed as inactive in [1], in [2], in test [3], in test [4], in test [5] and in [6]. The result in test [8], in test [9], in test [10], in test [11], in [12] and in test [13] was inactive. Also, the outcome in [14], in [15], in test [16], in test [17], in [18] and in test [19] was inactive. Further, in test [7], the AC50 is 396 nM (active).
Take `CN/C(=N\[N+](=O)[O-])NCc1cnc(Cl)s1`: the call in test [1], in [2], in test [3], in [4], in test [5] and in test [7] was inactive. Further, the molecule was classed as inactive in [8], in test [9], in test [11], in test [12], in test [14] and in test [20]. For the same molecule, the result in test [15], in [16], in test [17] and in test [19] was inactive. Further, the results for the half-maximal activity concentration (AC50) in [6], in test [10] and in [18] were 30.8 µM (active), 50 µM (active) and 33.4 µM (active), respectively.
With `Cc1cc(C)nc(Nc2ccccc2)n1`, the outcome in [1], in test [2], in test [3], in test [5], in [7] and in [8] was inactive. For the same molecule, the call in test [9], in test [10], in [12], in [13], in [14] and in [20] was inactive. Besides, the molecule was classed as inactive in [15], in test [16], in test [17], in test [18] and in test [19]. The half-maximal activity concentration (AC50) was 88.8 µM (active) in [4], 6.39 µM (active) in test [6] and 50 µM (active) in test [11].

The AC50 is the concentration at which the activity in the assay is half-maximal.
